Test results taken from PubChem BioAssay (NCI).
Compounds without any hit were thinned out: in the full panel of roughly 83,000, 20% have a hit.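 The test compound was applied at a single concentration to cells in 96-well plates for 48 hours, and percent growth was recorded.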 Activity calls are given as the source filed them. The calls were made as follows: active = growth percent below 10; inactive = the rest.

Tests used:
Assay in all cases: NCI-60 one-dose screen, 48 h (100 = growth as untreated, 0 = no growth, -100 = all killed)
Details in all cases: 10 µM unless noted
T-47D breast = tested on: T-47D breast
BT-549 breast = tested on: BT-549 breast
MDA-MB-435 melanoma = tested on: MDA-MB-435 melanoma
SW-620 colon = tested on: SW-620 colon
MCF7 breast = tested on: MCF7 breast
HCT-116 colon = tested on: HCT-116 colon
HCC-2998 colon = tested on: HCC-2998 colon
KM12 colon = tested on: KM12 colon

Measured: growth

CS(=O)(=O)c1ccc(NC(=O)c2ccccc2)nc1
inactive: T-47D breast 98.9% | BT-549 breast 105% | MDA-MB-435 melanoma 111% | SW-620 colon 100% | MCF7 breast 101% | HCT-116 colon 95.3% | HCC-2998 colon 107% | KM12 colon 107%

Cc1ccc(S(=O)(=O)c2nc(-c3ccccc3)oc2Sc2nc3ccccc3s2)cc1
inactive: T-47D breast 62.7% | BT-549 breast 17.6% | MDA-MB-435 melanoma 54.7% | SW-620 colon 54.7% | MCF7 breast 58% | HCC-2998 colon 107% | KM12 colon 97.2%
active: HCT-116 colon -1.16%

CN1CCN(c2ccc3nc4c(nc3c2C(F)(F)F)C(=O)c2ncccc2C4=O)CC1
inactive: KM12 colon 13%
active: T-47D breast -28.4% | BT-549 breast -97% | MDA-MB-435 melanoma -91.8% | SW-620 colon 4.71% | MCF7 breast -57% | HCT-116 colon 0.984% | HCC-2998 colon -26.9%

CCOC(=O)c1c(C)nc2ccccc2c1/C=C/c1ccccc1
inactive: T-47D breast 25.7% | BT-549 breast 61.7% | MDA-MB-435 melanoma 70.2% | SW-620 colon 91.1% | MCF7 breast 65.5% | HCT-116 colon 59.5% | HCC-2998 colon 87.2% | KM12 colon 71.8%

CN(C)c1ccc(-c2ccc3c(c2)c(-c2ccccc2)nc(=O)n3C)cn1
inactive: T-47D breast 22.1% | BT-549 breast 49.1% | SW-620 colon 26.3% | MCF7 breast 18% | HCT-116 colon 22.1% | HCC-2998 colon 78.2% | KM12 colon 43.2%
active: MDA-MB-435 melanoma -11.1%

c1ccc(CCNc2c3ccccc3nc3ccccc23)cc1
inactive: T-47D breast 48.9% | BT-549 breast 73.6% | MDA-MB-435 melanoma 55.3% | SW-620 colon 28.3% | MCF7 breast 12.2% | HCT-116 colon 16.5% | HCC-2998 colon 41.4% | KM12 colon 57.4%

CC(=O)/C(=C/c1ccc([N+](=O)[O-])cc1)C(=O)c1ccccc1
inactive: T-47D breast 67.6% | BT-549 breast 89.8% | MDA-MB-435 melanoma 77.3% | SW-620 colon 65.4% | MCF7 breast 29.2% | HCT-116 colon 35.7% | HCC-2998 colon 95.2% | KM12 colon 58.9%

Nc1ccc(-c2csc(-n3[nH]c(=O)ccc3=O)n2)cc1
inactive: T-47D breast 98.5% | BT-549 breast 92% | MDA-MB-435 melanoma 103% | SW-620 colon 104% | MCF7 breast 86.6% | HCT-116 colon 94% | HCC-2998 colon 112% | KM12 colon 104%

COc1ccc(/C=C(/C(=O)n2cnnn2)c2cc(OC)c(OC)c(OC)c2)cc1
inactive: T-47D breast 43.1% | BT-549 breast 38.2% | SW-620 colon 21.2% | MCF7 breast 16.2% | HCT-116 colon 13.7% | HCC-2998 colon 28.2% | KM12 colon 17.7%
active: MDA-MB-435 melanoma -50.3%

O=C(NCc1cccc(CNC(=O)Nc2nc3ccccc3[nH]2)c1)Nc1nc2ccccc2[nH]1
active: MDA-MB-435 melanoma -74.9% | SW-620 colon -41.6% | MCF7 breast -43.7% | HCT-116 colon -82.4% | KM12 colon -41.9%
inactive: T-47D breast 15.9% | BT-549 breast 29.3% | HCC-2998 colon 17.9%

O=S(=O)(NCCCNc1nccc(-c2c(-c3cccc(F)c3)nc3occn23)n1)c1ccc(F)cc1
active: T-47D breast 6.92%
inactive: BT-549 breast 69.4% | MDA-MB-435 melanoma 25.6% | SW-620 colon 67.7% | MCF7 breast 60.1% | HCT-116 colon 34% | HCC-2998 colon 77.3% | KM12 colon 40.4%

O=C1c2cccc3cccc(c23)C(=O)N1C/C=C/c1ccc2c3c(cccc13)C(=O)N(CCO)C2=O
inactive: T-47D breast 76.7% | BT-549 breast 40.3% | MDA-MB-435 melanoma 94.4% | SW-620 colon 81.8% | MCF7 breast 80.1% | HCT-116 colon 76% | HCC-2998 colon 85.7% | KM12 colon 76.2%

COc1ccc2c(c1)c(/C(O)=C1\COC(=O)C1=O)cn2Cc1ccc(F)cc1
inactive: T-47D breast 114% | BT-549 breast 110% | MDA-MB-435 melanoma 109% | SW-620 colon 101% | MCF7 breast 107% | HCT-116 colon 104% | HCC-2998 colon 108% | KM12 colon 109%

COc1ccc(/C=C(/c2ccccc2)[N+](=O)[O-])c(OC)c1
active: T-47D breast -6.78% | BT-549 breast -17.7% | MDA-MB-435 melanoma -21.6% | SW-620 colon -71.3% | MCF7 breast 3.58% | HCT-116 colon -42.8% | HCC-2998 colon -71.4% | KM12 colon -32.4%

O=C(CCl)NNc1nccc(Nc2ccc(S(=O)(=O)Nc3ccncc3)cc2)n1
inactive: T-47D breast 15.9% | BT-549 breast 25.6% | MDA-MB-435 melanoma 41.3% | SW-620 colon 28.5% | MCF7 breast 22.3% | HCT-116 colon 10.7% | HCC-2998 colon 95.3% | KM12 colon 62%

COc1cc(-c2nc3sccn3c2-c2ccnc(NCCNS(=O)(=O)c3ccc(Cl)cc3)n2)ccc1F
active: T-47D breast 1.61% | MDA-MB-435 melanoma 9.48%
inactive: BT-549 breast 30.9% | SW-620 colon 50.6% | MCF7 breast 17.7% | HCT-116 colon 20.9% | HCC-2998 colon 66.5% | KM12 colon 17%

CCN1C2CCC1/C(=C\c1ccc(F)cc1)C(=O)/C2=C/c1ccc(F)cc1
active: HCT-116 colon 7.21%
inactive: T-47D breast 45.8% | BT-549 breast 24.9% | MDA-MB-435 melanoma 25% | SW-620 colon 30.4% | MCF7 breast 18.6% | HCC-2998 colon 65.8% | KM12 colon 17.5%

O=C(/C=C/c1ccccc1)c1ccc(Nc2nc(Nc3ccc(F)cc3)nc(Nc3ccc(Cl)cc3)n2)cc1
inactive: T-47D breast 62.1% | BT-549 breast 101% | MDA-MB-435 melanoma 95.7% | SW-620 colon 90.4% | MCF7 breast 30.2% | HCT-116 colon 49.6% | HCC-2998 colon 70.8% | KM12 colon 91.6%

O=C(/C=C/c1cccc(Cl)c1Cl)Nc1ncc(Cc2ccccc2Cl)s1
inactive: T-47D breast 43.8% | BT-549 breast 76.7% | SW-620 colon 27% | MCF7 breast 12.7% | HCT-116 colon 24.2% | HCC-2998 colon 76.3% | KM12 colon 28.8%
active: MDA-MB-435 melanoma -46.5%

CN1C(=O)/C(=C/c2ccc(C(=O)Nc3ncc(Cc4cccc(Cl)c4)s3)cc2)SC1=S
active: MDA-MB-435 melanoma 5.05%
inactive: T-47D breast 42.7% | BT-549 breast 57% | SW-620 colon 37.4% | MCF7 breast 46% | HCT-116 colon 47.5% | HCC-2998 colon 59.2% | KM12 colon 33.5%

[2H]C([2H])([2H])Oc1ccc(F)cc1/C=C/C(=O)/C=C(O)/C=C/c1cc(F)ccc1OC([2H])([2H])[2H]
inactive: T-47D breast 73.5% | BT-549 breast 93.3% | MDA-MB-435 melanoma 84.5% | SW-620 colon 102% | MCF7 breast 70% | HCT-116 colon 83.9% | HCC-2998 colon 105% | KM12 colon 98.4%

COc1ccc(C2=CC(c3cc(OC)c(OC)c(OC)c3)n3ncnc3N2)cc1 (stereo not drawn)
active: BT-549 breast 4.42% | MDA-MB-435 melanoma -21.9% | HCT-116 colon 0.658% | KM12 colon 6%
inactive: T-47D breast 62.9% | SW-620 colon 21.5% | MCF7 breast 15% | HCC-2998 colon 26.5%

O=S1(=O)C=C(c2ccccc2)C(c2ccccc2)=C1
active: T-47D breast -63.4% | SW-620 colon -82.9% | MCF7 breast 6.2% | HCT-116 colon -74.8%
inactive: BT-549 breast 79.6% | MDA-MB-435 melanoma 25.4% | HCC-2998 colon 15.5% | KM12 colon 16.5%

N#Cc1ccc(O)c(C2=NCC(Cc3ccccc3)O2)c1 (stereo not drawn)
active: T-47D breast -1.96%
inactive: BT-549 breast 37.7% | MDA-MB-435 melanoma 64.5% | SW-620 colon 40.2% | MCF7 breast 39% | HCT-116 colon 14.9% | HCC-2998 colon 72.3% | KM12 colon 40.9%

c1ccc2c(c1)CCCc1nnc3nc4ccccc4n3c1-2
inactive: T-47D breast 31.7% | BT-549 breast 62.9% | MDA-MB-435 melanoma 61.9% | SW-620 colon 53.7% | MCF7 breast 45.6% | HCT-116 colon 17% | HCC-2998 colon 42.4% | KM12 colon 55.8%

Cc1nn(-c2ccccc2)c(N)c1N=C1NC(=O)/C(=C/c2ccc(Br)cc2)S1
inactive: T-47D breast 85.3% | BT-549 breast 78.6% | MDA-MB-435 melanoma 49.7% | SW-620 colon 84.2% | MCF7 breast 78.2% | HCT-116 colon 68% | HCC-2998 colon 111% | KM12 colon 76%

Cc1cc(Nc2ccc(C(=O)N3CCCC3)cc2)nc(NCCCNc2ccnc3cc(Cl)ccc23)n1
inactive: T-47D breast 77.8% | BT-549 breast 84.6% | MDA-MB-435 melanoma 79.6% | SW-620 colon 95.9% | MCF7 breast 51.6% | HCT-116 colon 54.5% | HCC-2998 colon 80.9% | KM12 colon 87.4%

c1nc2ccc(-c3cc4ccc5[nH]ncc5c4c4c3CCCC4)cc2[nH]1
inactive: T-47D breast 60.3% | BT-549 breast 34.1% | MDA-MB-435 melanoma 21.2% | SW-620 colon 39.4% | MCF7 breast 59% | HCC-2998 colon 75.5% | KM12 colon 30.8%
active: HCT-116 colon 7.07%

CCOc1ccc(-n2nc(C(=O)NCc3ccccc3OC)nc2-c2cc(OC)c(OC)c(OC)c2)cc1
inactive: T-47D breast 17% | BT-549 breast 33.9% | MDA-MB-435 melanoma 22.1% | SW-620 colon 58% | MCF7 breast 22.1% | HCT-116 colon 25.3% | HCC-2998 colon 57.5% | KM12 colon 33.8%

O=C1/C(=C/c2ccccc2F)CN(C(=O)C(Cl)Cl)C/C1=C\c1ccccc1F
active: T-47D breast -7.38% | BT-549 breast -46.5% | MDA-MB-435 melanoma -56.8% | SW-620 colon -76.9% | MCF7 breast -49% | HCT-116 colon -90.3% | HCC-2998 colon -76.9% | KM12 colon -51.7%

CCN1CCN(CC(=O)Nc2ccc(-c3cn4c(n3)sc3cc(Oc5ccnc(C(=O)NC)c5)ccc34)cc2)CC1
active: SW-620 colon 8.44% | HCT-116 colon 1.48%
inactive: T-47D breast 32.8% | BT-549 breast 57.2% | MDA-MB-435 melanoma 10.1% | MCF7 breast 80.2% | HCC-2998 colon 117% | KM12 colon 75.6%
